# Results from the supplement of paper PMC6411743.
# ± gives the standard deviation of the averaged measurements. Of roughly 5,400 targets only a part is listed; those with the largest changes were picked by preference.
# Compound: Nc1nc2c(ncn2[C@@H]2O[C@H](COP(=O)(O)OP(=O)(O)OP(=O)(O)O)[C@@H](O)[C@H]2O)c(=O)[nH]1 [guanosine triphosphate]
# Assay: NP40-soluble protein abundance relative to vehicle (solubility fold change) (ratio); higher = more soluble protein in presence of GTP
# Conditions: concentration: 2mM
# Method in brief: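 Eight concentrations, 0.1 to 10 mM, were tested on Jurkat crude lysate for 10 min at room temperature and then 3 min at 37 °C, in three independent experiments. The lysate was solubilised with 0.8% NP40 and benzonase, ultracentrifuged, and the supernatant TMT-labelled for LC-MS/MS. Each value is the fold change against the detergent-processed vehicle in its own replicate, from vsn-normalised intensities.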
# Sequence of UniProt Q13200 (Q13200 whole entry): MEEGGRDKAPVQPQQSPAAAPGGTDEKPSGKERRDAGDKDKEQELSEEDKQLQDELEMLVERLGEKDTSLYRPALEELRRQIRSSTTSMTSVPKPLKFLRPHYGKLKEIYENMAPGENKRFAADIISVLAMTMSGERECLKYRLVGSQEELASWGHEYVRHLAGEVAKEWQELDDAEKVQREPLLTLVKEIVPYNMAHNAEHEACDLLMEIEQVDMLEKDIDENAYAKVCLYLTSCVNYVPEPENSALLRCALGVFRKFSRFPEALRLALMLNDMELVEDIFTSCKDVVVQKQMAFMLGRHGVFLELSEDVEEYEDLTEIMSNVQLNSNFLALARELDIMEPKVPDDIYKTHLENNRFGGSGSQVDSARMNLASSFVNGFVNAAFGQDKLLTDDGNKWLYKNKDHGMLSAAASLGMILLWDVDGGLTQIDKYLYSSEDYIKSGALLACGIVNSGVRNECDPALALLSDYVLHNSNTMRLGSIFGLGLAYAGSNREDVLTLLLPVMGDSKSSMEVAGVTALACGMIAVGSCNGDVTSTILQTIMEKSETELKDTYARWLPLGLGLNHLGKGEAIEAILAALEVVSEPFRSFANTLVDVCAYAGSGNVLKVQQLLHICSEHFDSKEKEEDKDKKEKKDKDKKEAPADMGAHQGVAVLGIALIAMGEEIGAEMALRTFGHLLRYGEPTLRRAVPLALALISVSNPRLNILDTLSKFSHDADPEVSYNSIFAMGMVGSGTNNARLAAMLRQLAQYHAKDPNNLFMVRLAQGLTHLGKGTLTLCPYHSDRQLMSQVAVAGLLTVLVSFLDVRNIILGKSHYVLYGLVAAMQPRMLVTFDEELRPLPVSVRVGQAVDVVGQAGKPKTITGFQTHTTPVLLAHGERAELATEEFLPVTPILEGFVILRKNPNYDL
# Sequence of UniProt Q86W42 (Q86W42 whole entry): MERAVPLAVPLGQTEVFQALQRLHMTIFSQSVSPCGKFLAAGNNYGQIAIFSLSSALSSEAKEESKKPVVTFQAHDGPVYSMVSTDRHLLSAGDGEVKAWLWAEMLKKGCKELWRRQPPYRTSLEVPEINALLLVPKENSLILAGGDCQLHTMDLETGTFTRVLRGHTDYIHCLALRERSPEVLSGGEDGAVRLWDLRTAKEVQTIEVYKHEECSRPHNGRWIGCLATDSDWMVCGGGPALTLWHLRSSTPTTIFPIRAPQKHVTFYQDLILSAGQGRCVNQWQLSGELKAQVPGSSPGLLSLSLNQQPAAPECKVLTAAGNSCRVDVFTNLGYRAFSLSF
# Sequence of UniProt Q13428 (Q13428 whole entry): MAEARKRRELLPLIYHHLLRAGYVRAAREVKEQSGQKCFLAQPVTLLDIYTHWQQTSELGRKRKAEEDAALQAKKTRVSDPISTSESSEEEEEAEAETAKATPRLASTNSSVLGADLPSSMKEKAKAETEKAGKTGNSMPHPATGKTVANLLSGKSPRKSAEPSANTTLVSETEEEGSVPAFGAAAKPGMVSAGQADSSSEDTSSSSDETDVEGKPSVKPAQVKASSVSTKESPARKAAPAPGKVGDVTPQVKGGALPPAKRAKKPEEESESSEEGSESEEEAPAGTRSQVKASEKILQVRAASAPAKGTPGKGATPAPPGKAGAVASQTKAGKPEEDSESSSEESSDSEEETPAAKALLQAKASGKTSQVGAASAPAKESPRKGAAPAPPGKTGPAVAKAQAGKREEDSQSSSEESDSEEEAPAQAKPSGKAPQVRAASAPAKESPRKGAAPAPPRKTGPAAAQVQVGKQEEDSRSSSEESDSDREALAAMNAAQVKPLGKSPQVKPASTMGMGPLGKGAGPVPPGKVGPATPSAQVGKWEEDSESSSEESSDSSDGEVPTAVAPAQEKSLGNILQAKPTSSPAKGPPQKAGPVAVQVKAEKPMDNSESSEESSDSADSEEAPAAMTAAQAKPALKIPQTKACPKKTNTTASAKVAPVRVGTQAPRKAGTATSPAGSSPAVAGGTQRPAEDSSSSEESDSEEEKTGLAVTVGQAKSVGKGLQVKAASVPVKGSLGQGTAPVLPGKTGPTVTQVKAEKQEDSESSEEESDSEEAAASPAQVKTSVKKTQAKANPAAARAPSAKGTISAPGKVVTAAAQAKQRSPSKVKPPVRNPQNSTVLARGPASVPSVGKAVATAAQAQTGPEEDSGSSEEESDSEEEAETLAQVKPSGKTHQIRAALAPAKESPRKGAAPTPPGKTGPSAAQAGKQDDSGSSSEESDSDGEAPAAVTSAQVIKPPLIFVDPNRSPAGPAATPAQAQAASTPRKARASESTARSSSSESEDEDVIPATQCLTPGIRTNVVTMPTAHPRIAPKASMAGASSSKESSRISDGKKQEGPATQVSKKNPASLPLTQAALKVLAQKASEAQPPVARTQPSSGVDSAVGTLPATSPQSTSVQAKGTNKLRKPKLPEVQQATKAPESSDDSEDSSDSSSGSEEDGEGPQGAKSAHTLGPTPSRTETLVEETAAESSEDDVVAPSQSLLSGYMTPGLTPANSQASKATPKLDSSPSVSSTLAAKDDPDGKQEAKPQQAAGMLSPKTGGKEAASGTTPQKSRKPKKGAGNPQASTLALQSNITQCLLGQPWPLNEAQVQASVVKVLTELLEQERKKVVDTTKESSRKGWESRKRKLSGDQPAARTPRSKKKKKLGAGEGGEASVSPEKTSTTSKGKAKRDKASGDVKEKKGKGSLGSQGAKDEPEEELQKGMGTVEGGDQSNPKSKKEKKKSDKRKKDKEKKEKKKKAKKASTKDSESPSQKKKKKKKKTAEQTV
# Sequence of UniProt Q10567 (Q10567 whole entry): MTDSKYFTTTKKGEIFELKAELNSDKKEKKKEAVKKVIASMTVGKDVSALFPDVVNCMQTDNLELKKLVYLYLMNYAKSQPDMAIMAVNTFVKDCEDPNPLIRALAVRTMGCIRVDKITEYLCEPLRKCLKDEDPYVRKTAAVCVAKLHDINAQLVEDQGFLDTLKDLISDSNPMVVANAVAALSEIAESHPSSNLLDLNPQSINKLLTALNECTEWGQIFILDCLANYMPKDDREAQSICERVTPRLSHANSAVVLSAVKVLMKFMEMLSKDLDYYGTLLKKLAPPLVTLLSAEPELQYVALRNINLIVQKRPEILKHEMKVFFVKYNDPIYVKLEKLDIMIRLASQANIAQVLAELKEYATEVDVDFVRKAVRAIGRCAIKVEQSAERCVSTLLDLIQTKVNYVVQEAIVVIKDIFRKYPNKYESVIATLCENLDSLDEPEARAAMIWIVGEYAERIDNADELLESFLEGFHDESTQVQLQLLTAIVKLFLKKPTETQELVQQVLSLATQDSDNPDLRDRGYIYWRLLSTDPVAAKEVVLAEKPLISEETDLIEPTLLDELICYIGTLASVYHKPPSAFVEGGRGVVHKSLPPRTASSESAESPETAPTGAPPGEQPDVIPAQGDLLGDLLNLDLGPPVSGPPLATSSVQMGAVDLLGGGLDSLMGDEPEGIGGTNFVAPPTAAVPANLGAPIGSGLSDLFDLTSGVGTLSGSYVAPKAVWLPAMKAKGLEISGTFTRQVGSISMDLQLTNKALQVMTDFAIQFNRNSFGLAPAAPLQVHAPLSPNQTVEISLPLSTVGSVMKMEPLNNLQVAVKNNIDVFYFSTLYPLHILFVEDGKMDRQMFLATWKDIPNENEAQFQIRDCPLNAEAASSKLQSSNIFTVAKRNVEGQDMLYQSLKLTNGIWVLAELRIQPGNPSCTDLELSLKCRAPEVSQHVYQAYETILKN
# Sequence of UniProt Q6IBS0 (Q6IBS0 whole entry): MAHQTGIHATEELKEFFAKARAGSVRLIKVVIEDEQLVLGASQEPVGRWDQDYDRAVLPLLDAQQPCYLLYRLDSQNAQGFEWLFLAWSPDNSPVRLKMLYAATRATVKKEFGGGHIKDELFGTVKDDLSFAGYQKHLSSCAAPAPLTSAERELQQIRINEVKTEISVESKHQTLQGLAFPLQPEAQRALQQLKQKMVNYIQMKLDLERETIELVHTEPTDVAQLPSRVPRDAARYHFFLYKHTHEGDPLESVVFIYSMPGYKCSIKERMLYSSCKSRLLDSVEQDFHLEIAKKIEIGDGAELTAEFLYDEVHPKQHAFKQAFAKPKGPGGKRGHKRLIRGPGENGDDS
# Sequence of UniProt Q68D91 (Q68D91 whole entry): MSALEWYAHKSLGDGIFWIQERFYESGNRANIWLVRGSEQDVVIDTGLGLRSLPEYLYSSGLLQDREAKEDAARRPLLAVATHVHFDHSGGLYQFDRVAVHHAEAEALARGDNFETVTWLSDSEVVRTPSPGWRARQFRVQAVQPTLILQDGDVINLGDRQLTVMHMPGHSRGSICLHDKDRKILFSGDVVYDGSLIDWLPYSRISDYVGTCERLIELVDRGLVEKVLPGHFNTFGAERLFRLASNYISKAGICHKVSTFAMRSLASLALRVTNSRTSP
# Sequence of UniProt Q14444 (Q14444 whole entry): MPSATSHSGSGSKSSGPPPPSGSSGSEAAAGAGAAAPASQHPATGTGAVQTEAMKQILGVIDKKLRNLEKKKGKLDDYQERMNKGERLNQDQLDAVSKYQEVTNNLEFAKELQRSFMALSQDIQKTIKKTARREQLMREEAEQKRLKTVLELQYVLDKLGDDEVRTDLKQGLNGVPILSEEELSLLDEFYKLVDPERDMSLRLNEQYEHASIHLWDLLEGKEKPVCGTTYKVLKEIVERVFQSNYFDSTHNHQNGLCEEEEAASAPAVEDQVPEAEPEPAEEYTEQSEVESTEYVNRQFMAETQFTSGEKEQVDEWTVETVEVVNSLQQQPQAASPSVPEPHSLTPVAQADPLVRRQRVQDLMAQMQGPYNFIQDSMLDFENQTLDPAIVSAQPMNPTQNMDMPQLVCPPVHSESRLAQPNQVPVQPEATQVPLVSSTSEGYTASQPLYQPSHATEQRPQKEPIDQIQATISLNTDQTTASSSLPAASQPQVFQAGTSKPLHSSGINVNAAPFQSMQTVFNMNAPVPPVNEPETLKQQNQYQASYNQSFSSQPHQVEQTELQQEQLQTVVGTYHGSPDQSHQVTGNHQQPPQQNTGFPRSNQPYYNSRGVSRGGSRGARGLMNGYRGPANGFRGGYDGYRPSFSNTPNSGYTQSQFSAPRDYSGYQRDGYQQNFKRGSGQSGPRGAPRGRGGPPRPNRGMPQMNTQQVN
row,Target,NP40-soluble protein abundance
1,UniProt P55072,1.02 ± 0.12
2,YRDC (UniProt Q86U90),0.943 ± 0.015
3,UniProt Q86U86|Q86U86-8|Q86U86-2|Q86U86-4|Q86U86-5|Q86U86-7|Q86U86-9,1.38 ± 0.11
4,UniProt Q5K651|C9JKF1,1.01 ± 0.062
5,UniProt Q7Z3B4|Q7Z3B4-3,1.01 ± 0.032
6,UniProt Q16630|Q16630-2,2.23 ± 0.3
7,AARS2 (UniProt Q5JTZ9),0.998 ± 0.059
8,UniProt Q10567|Q10567-2|Q10567-3,0.943 ± 0.044
9,UniProt Q12872|Q12872-2,1.24 ± 0.024
10,PSMD2 (UniProt Q13200),1.08 ± 0.19
11,UniProt Q86Y37|Q86Y37-4,0.9274 ± 0.0067
12,UniProt Q16864|Q16864-2,1.04 ± 0.067
13,LEMD2 (UniProt Q8NC56),1.34 ± 0.15
14,UniProt Q13428|Q13428-3|Q13428-4|Q13428-7,1.09 ± 0.15
15,DHX9 (UniProt Q08211),1.2 ± 0.26
16,THOC7 (UniProt Q6I9Y2),1.92 ± 0.32
17,DDX1 (UniProt Q92499),0.971 ± 0.072
18,EDC4 (UniProt Q6P2E9),1.01 ± 0.029
19,P86790|P86791 (UniProt P86791+P86790),0.99 ± 0.038
20,RAB8A (UniProt P61006),0.849 ± 0.068

row,Target,NP40-soluble protein abundance
1,MBLAC2 (UniProt Q68D91),1.02 ± 0.13
2,SNW1 (UniProt Q13573),0.94 ± 0.071
3,UniProt Q13427|E9PG73,1.16 ± 0.098
4,UniProt Q63HQ0,0.911 ± 0.13
5,MLKL (UniProt Q8NB16),0.908 ± 0.035
6,UniProt P62277,1.02 ± 0.3
7,EXOSC7 (UniProt Q15024),1.11 ± 0.12
8,CCDC25 (UniProt Q86WR0),0.842 ± 0.071
9,UniProt P60228,1.14 ± 0.17
10,UniProt Q86W42|Q86W42-2,1.87 ± 0.52
11,UniProt Q6UXH1|Q6UXH1-4|Q6UXH1-5|Q6UXH1-6,0.959 ± 0.093
12,UniProt Q14103-3|D6RF44|Q14103-4,0.894 ± 0.1
13,MTM1 (UniProt Q13496),0.99 ± 0.076
14,UniProt Q7KZN9|Q7KZN9-2,0.961 ± 0.022
15,KPNB1 (UniProt Q14974),0.989 ± 0.037
16,RDH11 (UniProt Q8TC12),0.895 ± 0.051
17,TWF2 (UniProt Q6IBS0),1.02 ± 0.055
18,PDCD6IP (UniProt Q8WUM4),0.889 ± 0.075
19,UniProt Q14444|Q14444-2,1.01 ± 0.14
